From PubChem
Sampled rows, rich in hits. Any-hit rate of the full collection: about 2.8%.
PP5 inh: PP5 (human) phosphatase inhibition | hit rate 0.18% among 320,000 | purified PP5c, OMFP substrate fluorescence | inhibition, % at 6.7 µM | P53041;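 active = inhibition above the campaign's mean inhibition across all tested compounds plus 3 SD, cut at about 9.5% in these data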;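 also: 0% = DMSO only and 100% = 100 µM cantharidin control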
Target sequence (P53041 whole entry, looked up): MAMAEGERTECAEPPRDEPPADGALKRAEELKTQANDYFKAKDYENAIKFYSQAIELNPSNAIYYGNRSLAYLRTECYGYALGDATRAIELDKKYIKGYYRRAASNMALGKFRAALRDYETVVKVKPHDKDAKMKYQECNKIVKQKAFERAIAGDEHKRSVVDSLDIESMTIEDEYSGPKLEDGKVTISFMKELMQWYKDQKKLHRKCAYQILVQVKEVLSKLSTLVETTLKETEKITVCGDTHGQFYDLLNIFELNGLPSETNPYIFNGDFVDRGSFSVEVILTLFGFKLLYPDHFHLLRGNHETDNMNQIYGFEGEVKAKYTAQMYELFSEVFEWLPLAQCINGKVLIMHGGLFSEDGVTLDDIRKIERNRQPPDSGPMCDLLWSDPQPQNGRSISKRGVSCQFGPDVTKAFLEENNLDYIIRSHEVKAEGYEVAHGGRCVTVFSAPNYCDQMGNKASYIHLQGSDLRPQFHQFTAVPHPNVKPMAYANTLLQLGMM
IDE inh: inhibitors of human insulin-degrading enzyme in cells; P14735; HEK cells, FAbetaB cleavage, fluorescence polarization; inhibition, % at 5.59 µM; hit rate 0.41% among 320,000; AID 434962;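 active = percent inhibition above the average of all tested compounds plus 3 SD, set per screening campaign, cut at about 16% in these data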;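 also: IDE supplied by intact live HEK cells; FP after avidin binding of uncleaved biotin substrate so inhibition keeps polarization high; 0% = DMSO wells and 100% = 60 µM reference IDE inhibitor Ii1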
Granule exo inh: lytic granule exocytosis inhibition | TALL-104 LAMP-1 surface exposure, flow cytometry; cells stimulated with thapsigargin and PMA | inhibition, % at 10 µM | hit rate 0.66% among 360,000 | AID 651702;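 active = inhibition above about 55%, limit read from the data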
SKKanGAS inh: SKKanGAS growth inhibition | inhibition, % at 7.5 µM | hit rate 1.3% among 300,000 | S. pyogenes SKKanGAS, kanamycin growth, BacTiter-Glo, 6 h;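 active = mean replicate score, as percent of positive control median, at least 50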;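 also: strain carries kanamycin resistance gene driven by streptokinase promoter and grows in 40 µg/ml kanamycin; loss of luminescence reflects streptokinase promoter inhibition or plain growth inhibition; 0% = median of DMSO wells and 100% = positive control at its reference dose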
PP1 counter: blocks human PP1-alpha phosphatase, a PP5 counter-screen; P62136; purified PP1alpha, OMFP fluorescence; inhibition, % at 6.7 µM; hit rate 0.9% among 320,000;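 active = inhibition above the mean inhibition of all tested compounds plus 3 SD, computed separately for each screening campaign, cut at about 15% in these data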
IDE cell activ: IDE (human) activation, cell-based | P14735 | HEK cells, FAbeta-B cleavage, fluorescence polarization; 0% vehicle, 100% cell-free pure enzyme wells | activation, % at 5.96 µM | hit rate 0.073% among 340,000;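 active = activation above the mean of all tested compounds plus 3 SD, set per screening campaign, cut at about 17% in these data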
Granule exo CP1: lytic granule exocytosis inhibition. shares compounds with Granule exo inh. TALL-104 cells, LAMP-1 externalization, flow cytometry; stimulated with PMA plus thapsigargin. inhibition, % at 10 µM. hit rate 11% among 1,500; in the data active = inhibition above about 60%;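 also: 0% = stimulated vehicle wells and 100% = unstimulated wells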
An asterisk follows results filed as active; u = inconclusive; x = no result shown.

SMILES | PP5 inh | IDE inh | Granule exo inh | SKKanGAS inh | PP1 counter | IDE cell activ | Granule exo CP1
COCc1cc(C)nc(SCc2ccc(Cl)cc2)c1C#N | 0.5 | 1.5 | 69.2* | 29.7 | -1.5 | -0.2 | -13.2
COc1cc(C(C)=O)ccc1OCC(=O)NCC(c1ccc(F)cc1)N1CCOCC1 (stereo not given) | x | -1.0 | 61.6* | x | x | 2.2 | -4.7
COc1cc(NC(=O)c2cc(OC)c(OC)c(OC)c2)c2ncccc2c1 | x | x | 93.5* | x | x | 4.7 | 25.0
COc1cccc(C2NC(c3cccc(OC)c3O)C(C)C(=O)C2C)c1O (stereo not given) | 5.9 | 1.5 | -3.2 | 12.3 | -0.1 | -4.6 | x
CC1CCN(Cc2c(C(=O)N/N=C/c3ccc(C(F)(F)F)cc3)nnn2-c2nonc2N)CC1 | 2.4 | -1.9 | 19.0 | 16.2 | -0.1 | 3.5 | x
CCN(Cc1cccc(OC)c1)CC1CCCN(CCc2cccc(OC)c2)C1 (stereo not given) | -1.2 | -4.3 | 70.8* | -3.0 | -2.5 | 7.9 | -12.9
Cc1ccc(-n2nnc3c(=O)oc4ccccc4c32)cc1 | 2.2 | 3.4 | 93.5* | -0.5 | -0.1 | -2.0 | 83.0*
O=C(CSc1nccn(-c2cccc(F)c2)c1=O)Nc1ccc(Cl)cc1F | -0.8 | -4.3 | 76.3* | -0.5 | 3.6 | -5.9 | -9.8
COC(=O)c1ccccc1NS(=O)(=O)c1ccc(Cl)nc1 | -2.4 | 0.6 | 85.9* | -2.0 | -4.2 | 0.0 | -11.1
S=C(Nc1ccccc1Cl)NC1CC2CCCC(C1)N2C1CC1 (stereo not given) | 0.7 | 1.3 | 87.1* | -2.0 | -3.5 | 5.5 | -3.4
COC(=O)[C@@]1(Cc2ccccc2)C=C[C@@H](C)N1C(C)=O | -2.5 | -7.2 | 48.3 | -1.3 | -4.8 | 1.7 | x
COc1cc2c(cc1OC)C(CCc1ccccc1)=NCC2 | 0.2 | 0.0 | 62.7* | -8.3 | -1.8 | -3.3 | -11.9
O=C(Nc1ccc(-c2cn3ccccc3n2)cc1)c1cccs1 | 1.3 | 15.7 | 71.9* | 0.8 | 3.8 | -8.1 | 48.2
Cc1ccc2cccc(NC(=O)c3ccc(Br)o3)c2n1 | 0.0 | -1.6 | 89.1* | -3.1 | 0.6 | 5.1 | -4.2
Cc1ccccc1-c1cnc(C(O)c2cc(Cl)cc(Cl)c2)[nH]1 (stereo not given) | x | x | -6.4 | x | x | x | x
O=C(Nc1ccccc1F)c1ccc(Br)o1 | 0.7 | 2.1 | -8.6 | 4.4 | 1.4 | -1.3 | x
NNC(=O)c1ccc(O)cc1O | 2.2 | -6.0 | -7.8 | -2.9 | -0.2 | 3.3 | x
CC(=O)Nc1nc(C)c(-c2csc(Nc3cccc([N+](=O)[O-])c3)n2)s1 | 3.8 | 5.4 | 2.5 | 10.7 | 11.2 | 0.8 | x
Cc1cn2c(=O)c(C(=O)NCc3ccc4c(c3)OCO4)cnc2s1 | -1.2 | 0.8 | 58.7* | -1.2 | -2.3 | 0.9 | -10.3
COc1ccc(NC(=O)CSc2nnnn2C)cc1S(=O)(=O)N1CCCCC1 | -0.3 | 4.9 | 3.7 | x | -3.6 | 1.8 | x
CC(C)(C)C(=O)NC1CC2CCCC(C1)N2C(=O)Nc1ccccc1Cl (stereo not given) | x | x | 6.2 | -1.3 | x | 4.9 | x
CCCCCCCn1c2c(c(=N)c3ccccc31)CCC2 | -0.4 | 4.7 | 71.2* | 2.0 | -0.6 | 0.2 | -8.9
COc1ccccc1-n1c(SCC(=O)Nc2cccc3ccccc23)nc(O)cc1=O | 0.5 | 2.3 | -2.0 | 39.6 | 9.5 | -0.3 | x
COC(=O)c1ccc(CN2CCCC(CO)(Cc3ccc(F)cc3F)C2)cc1 (stereo not given) | 1.1 | -2.8 | -1.4 | -11.6 | 0.5 | 3.5 | x
CCc1ccc(C2=CSC3=NCCN23)cc1 | 0.1 | -2.5 | 5.8 | 2.6 | -3.6 | 5.9 | x
CCCN(CC(=O)Nc1ccccc1OC)C(C)C(=O)NC(C)CCc1ccccc1 (stereo not given) | 4.9 | 2.2 | 69.7* | 2.6 | 1.0 | 4.5 | -4.8
CCOC(=O)N(C)C[C@@H]1OCc2ccccc2-c2c(n(C)c3ccccc23)C(=O)N([C@H](C)CO)C[C@H]1C | x | x | 0.6 | x | x | x | x
O=C(Nc1ccc(-c2csc(Nc3ccccc3)n2)cc1)c1cc([N+](=O)[O-])cc(C(F)(F)F)c1 | -1.1 | 0.1 | 3.8 | u | -0.1 | 5.5 | x
COc1cc(CN2CCCC(C(=O)c3ccc4c5c(cccc35)CC4)C2)cc(OC)c1O (stereo not given) | 1.3 | 10.7 | 73.2* | -3.1 | -0.9 | 1.9 | 2.5
CCCCCCNC(=O)CC(c1ccccc1)c1cc(Br)ccc1O (stereo not given) | 8.8 | -2.8 | 66.3* | 27.5 | 8.7 | 2.9 | 30.4
